# Screening data (PubChem)
# CR mimetic SO = caloric restriction mimetics inhibiting age-related superoxide in yeast. superoxide response (% of plate mean), % at 10 µM. AID 2690. 330,000 compounds, 0.18% hits. S. cerevisiae aged cells, superoxide DHE fluorescence; hits give low values;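 active means superoxide response under a set limit, about three screen SD below normal, cut at about 65% in these data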;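 further: yeast aged for seven days with compound at 30 °C before DHE staining; 100% = average MFI of all compound-treated wells on the plate with controls excluded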
# GLD-1 TGE inh = GLD-1-TGE RNA interaction inhibition (C. elegans); inhibition, % at 5.96 µM; 320,000 compounds, 0.44% hits; Q17339; AID 2280; purified GLD-1 + fluorescein TGE RNA, fluorescence polarization;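 active means percent inhibition above a per-plate cutoff, the plate mean of test compounds plus 3 SD, cut at about 30% in these data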;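 further: 0% = DMSO wells with GLD-1 and probe and 100% = wells lacking GLD-1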
# MEX-5 binding = C. elegans MEX-5 TCR-2 RNA binding activity. MEX-5/FITC-TCR2 RNA binding, fluorescence polarization; hits give low values. activity score (negative = inhibition of binding), % at 10 µM. 300,000 compounds, 0.38% hits. AID 1832;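 active means inhibition past about -25% in most replicates, and total fluorescence under double the plate's negative control median, limit read from the data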;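 further: 0% = DMSO and -100% = 5 µM competing unlabeled TCR2 RNA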
# MCL1 BIM primary = MCL1-BIM-BH3 interaction inhibition (human) | Q07820 | AID 2057 | 320,000 compounds, 0.68% hits | inhibition, % at 10.9 µM | GST-MCL1 / FITC-Bim-BH3 fluorescence polarization;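 active means inhibition above the mean inhibition of all tested compounds plus 3 SD, set per campaign, cut at about 40% in these data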;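 further: 0% = DMSO wells and 100% = unlabeled Bim-BH3 peptide control; higher means more loss of mP so more displacement of Bim peptide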
# Target sequence (Q07820 whole entry, looked up): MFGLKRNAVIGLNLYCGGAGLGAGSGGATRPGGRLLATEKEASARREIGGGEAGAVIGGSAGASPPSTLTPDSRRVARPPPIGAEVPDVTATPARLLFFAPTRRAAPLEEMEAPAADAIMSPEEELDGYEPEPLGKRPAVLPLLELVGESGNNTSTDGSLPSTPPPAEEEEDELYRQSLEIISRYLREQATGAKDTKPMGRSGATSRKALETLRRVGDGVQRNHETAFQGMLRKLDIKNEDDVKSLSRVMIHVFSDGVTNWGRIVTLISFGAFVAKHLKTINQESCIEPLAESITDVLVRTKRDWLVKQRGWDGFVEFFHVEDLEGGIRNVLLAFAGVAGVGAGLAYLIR
# BCLXL inh = inhibitors of human Bcl-xL. Q07817. GST-Bcl-xL / FITC-Bim BH3 peptide fluorescence polarization. inhibition, % at 10.9 µM. 320,000 compounds, 0.7% hits;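 active means inhibition above the mean of all tested compounds plus 3 SD, cutoff set per campaign, cut at about 30% in these data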;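 further: 0% = DMSO wells and 100% = unlabeled Bim-BH3 peptide competitor; inhibitors lower millipolarization by displacing the labeled peptide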
# LANA-H2B inh = blocks KSHV LANA binding to histone H2A/H2B | AID 2629 | 320,000 compounds, 0.6% hits | cell-free LANA-H2A/H2B peptide, fluorescence polarization | inhibition, % (concentration not given with the values) | Q9QR71; in the data active means inhibition mostly above about 10%, no sharp cut-off; inactive means mostly below about 6.7%
# Bcl-xL conf = Bcl-xL (human) inhibition, MCL1 counter-screen confirmation; 1,700 compounds, 54% hits; inhibition, % at 10.9 µM; GST-Bcl-xL / FITC-Bim BH3 peptide FP binding; shares compounds with MCL1 BIM primary;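 active means inhibition above a cutoff equal to the mean inhibition of all tested compounds plus 3 SD, cut at about 30% in these data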;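 further: 0% = DMSO wells and 100% = unlabeled Bim BH3 control peptide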
# MCL1 BIM confirm = MCL1-BIM-BH3 interaction inhibition, confirmation; GST-MCL1 / FITC-Bim-BH3 fluorescence polarization; shares compounds with MCL1 BIM primary; 1,700 compounds, 61% hits; inhibition, % at 10.9 µM; AID 2168;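 active means inhibition above the average of all tested compounds plus 3 SD, cut at about 40% in these data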;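 further: 0% = DMSO wells and 100% = unlabeled Bim-BH3 control peptide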
# The depositor's hits bear a star; ? = inconclusive; nt = not tested or not shown; + = active, no number. Most compounds without a hit are left out; they make up all but 1.9% or so of the library.
SMILES,CR mimetic SO,GLD-1 TGE inh,MEX-5 binding,MCL1 BIM primary,BCLXL inh,LANA-H2B inh,Bcl-xL conf,MCL1 BIM confirm
COCCn1c(C)c(C)c(S(=O)(=O)c2ccccc2)c1N,105.1,28.6,2.3,72.3*,67.8*,0.7,43.7*,61.6*
CCCc1c(C(=O)Nc2ccc(OC)cc2)cnn1-c1ccccc1,81.2,1.7,-4.7,-0.2,-0.4,2.8,nt,nt
N#Cc1cc(Oc2cccc3cccnc23)c(-n2nnc3ccccc32)cc1C#N,155.6,44.5*,-3.4,139.0*,142.9*,0.3,17.2,24.7
Cc1ccc([N+](=O)[O-])cc1-c1ccc(/C=C(\C#N)c2[nH]nc(N)c2C#N)o1,95.1,6.8,nt,48.6*,8.6,0.4,53.7*,83.6*
O=C(Cn1cc(C(F)(F)F)ccc1=O)Nc1cc(S(=O)(=O)N2CCOCC2)ccc1Cl,101.1,-1.1,-1.5,2.0,3.5,-2.0,nt,nt
O=c1oc2c3c4c(cc2c(C(F)(F)F)c1CCN1CCOCC1)CCCN4CCC3,94.1,65.3*,?,121.6*,107.3*,6.0,107.4*,115.6*
COc1ccc(C2=NN(C(=O)c3ccco3)C(c3cc4ccccc4nc3Cl)C2)cc1 (stereo unspecified),105.5,-4.8,-0.9,5.0,4.7,2.0,nt,nt
CCc1ccc(/C(C)=N/NS(=O)(=O)c2ccc(OC)cc2)s1,nt,nt,-1.8,nt,nt,nt,nt,nt
Cn1cc(CCNC(=O)C2CCC(=O)N(CCc3ccc(Cl)cc3)C2)cn1 (stereo unspecified),104.2,4.3,-0.4,3.0,3.0,-3.9,nt,nt
Cc1c(F)cccc1NC(=O)c1ccc2c(c1)CCN2S(C)(=O)=O,102.6,3.5,-3.5,23.1,7.0,5.2,nt,nt
O=[N+]([O-])c1cccnc1-n1cnc2ccccc21,145.8,5.9,-0.8,5.0,3.4,1.2,nt,nt
Cc1cc(C(=O)OCC(=O)NC2CCS(=O)(=O)C2)c2ccccc2n1 (stereo unspecified),112.7,-1.5,0.5,-2.5,0.1,-2.7,nt,nt
O=C1/C(=C\c2ccco2)SC(=S)N1C1CCS(=O)(=O)C1 (stereo unspecified),96.3,1.4,0.8,18.9,6.5,-0.3,nt,nt
C=CCn1c(C)cc(C(=O)CSc2n[nH]c(N)n2)c1C,103.4,-2.8,-1.3,46.9*,-0.9,-1.3,12.8,3.2
CC(C)n1c(SCC(=O)Nc2nncs2)nnc1-c1ccco1,106.5,3.7,0.0,40.6*,11.6,-7.6,13.7,45.3*
CCc1ccccc1N1CC(C(=O)Nc2cc(S(=O)(=O)N3CCCC3)ccc2Cl)CC1=O (stereo unspecified),106.8,-0.8,nt,16.3,4.5,-4.8,nt,nt
O=C(CN1CCN(S(=O)(=O)c2ccc(F)cc2)CC1)Nc1cc(C(F)(F)F)ccc1Cl,100.7,1.4,-1.9,-5.7,-3.6,nt,nt,nt
CN(Cc1nc2ccccc2c(=O)[nH]1)C(=O)c1ccc(NC(=O)CSc2nnnn2C)cc1,90.8,4.8,nt,44.2*,0.6,1.9,1.4,-0.4
Cc1ccc(S(=O)(=O)/N=C(/Nc2ccc([N+](=O)[O-])cc2[N+](=O)[O-])c2ccccc2)cc1,129.9,-1.3,nt,nt,nt,-2.1,nt,nt
O=c1cc(CN2CCCc3ccccc32)nc2sccn12,92.5,-9.3,?,+,199.5*,11.0,133.7*,166.3*
CCc1cc(Br)ccc1NC(=S)NCCc1ccccc1,86.9,nt,nt,nt,nt,-0.6,nt,nt
Oc1ccc(/C=N/n2c(COc3ccccc3)n[nH]c2=S)cc1O,110.0,-9.8,-10.7,43.8*,10.6,-0.4,20.3,31.1
O=C1c2cccc3c([N+](=O)[O-])ccc(c23)C(=O)N1c1ccc(Cl)cn1,91.0,102.5*,-14.8,138.8*,120.3*,2.0,82.4*,105.1*
CCCn1c(=O)c2ccccc2n2c(SCc3cc(=O)oc4ccc5ccccc5c34)nnc12,91.0,30.9*,0.2,40.5*,35.4*,1.3,17.6,26.6
O=[N+]([O-])c1ccc2[nH]c(O)c(N=NC(=S)Nc3cccnc3)c2c1,111.1,-1.9,2.6,42.1*,18.3,-0.8,32.4*,33.4
